This is an account of results in PubChem BioAssay.

Values joined by “and” are separate entries in the source; they are usually repeats but may differ in a detail not shown here. Equal entries are not always repeated. Inconclusive results are not listed. Active and inactive are the calls of the source. Unless noted, how the calls were made is not given here.

For assay [1], the system named is Neuropilin-2 / VEGF-C interaction (human). Description: small molecules blocking Neuropilin-2/VEGF-C interaction – biochemical, microplate binding format, z-score (AID 743281). Particulars: microplate NRP2/VEGF-C binding assay; stronger effect = lower value.
Assay [2] in a line: viability loss in pontine glioma line – cell-based, SU-DIPG-XVII, MIPE5.0, CellTiter-Glo, qHTS, dose response (AID 1347060; cut-off not given, nearly all actives have AC50 up to about 26 µM). Particulars: CellTiter-Glo ATP luminescence. A general note: In ATP-based viability assays light output follows the ATP content of the culture.
A short description of assay [3]: viability loss in pontine glioma line – cell-based, SU-DIPG-XIII, MIPE4.0, CellTiter-Glo, qHTS, dose response (AID 1347061; cut-off not given, nearly all actives have AC50 up to about 37 µM;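 further: cells exposed to compound for 48 hours before readout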). Particulars: CellTiter-Glo ATP luminescence.
The nature of assay [4]: viability loss in pontine glioma line – cell-based, JHH-DIPG-1, MIPE4.0, CellTiter-Glo, qHTS, dose response (AID 1347062; cut-off not given, nearly all actives have AC50 up to about 27 µM). To be noted: JHH-DIPG-1 viability, CellTiter-Glo ATP luminescence.
Assay [5] can be described thus: viability loss in pontine glioma line – cell-based, SU-DIPG-IV, MIPE4.0, CellTiter-Glo, qHTS, dose response (AID 1347063; cut-off not given, nearly all actives have AC50 up to about 30 µM;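 further: compound exposure lasted 48 hours before the viability readout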). Particulars: CellTiter-Glo ATP luminescence.
Assay [6] can be described thus: viability loss in pontine glioma line – cell-based, SU-DIPG-XIII, MIPE5.0, CellTiter-Glo, qHTS, dose response (AID 1347064; cut-off not given, nearly all actives have AC50 up to about 23 µM). Particulars: CellTiter-Glo ATP luminescence.
A short description of assay [7]: viability loss in pontine glioma line – cell-based, SU-DIPG-XXV, MIPE5.0, CellTiter-Glo, qHTS, dose response (AID 1347065; cut-off not given, nearly all actives have AC50 up to about 26 µM;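 further: cells exposed to compound for 48 hours before ATP readout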). To be noted: CellTiter-Glo ATP luminescence.
Assay [8] is described as follows: growth inhibition of DIPG cells – cell-based, MIPE4.0 library, CellTiter-Glo luminescence, qHTS (AID 1347066; cut-off not given, nearly all actives have AC50 up to about 30 µM;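 further: cells exposed to compound for 48 hours before readout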). Particulars: SU-DIPG-VI viability, CellTiter-Glo ATP luminescence.
The nature of assay [9]: JHH-DIPG-1 glioma cell viability, MIPE5.0 library, CellTiter-Glo luminescence, qHTS (AID 1347067; cut-off not given, nearly all actives have AC50 up to about 26 µM;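 further: cells exposed to compound for 48 hours before readout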). To be noted: JHH-DIPG-1 glioma viability, CellTiter-Glo ATP luminescence.
Assay [10] can be described thus: growth inhibition of DIPG cells – cell-based, MIPE5.0 library, qHTS (AID 1347068; cut-off not given, nearly all actives have IC50 up to about 30 µM). Particulars: SU-DIPG-XXV viability. On the technique in general: Quantitative high-throughput screening tests each substance at several concentrations.
Assay [11] in a line: blockers of cellular phospholipid synthesis – cell-based, LOPAC library, screen 4, primary screen (AID 1347384). Particulars: animal cells, phospholipid biosynthesis inhibition screen; at 10 µM.
For assay [12], the target named is NAD(+) hydrolase SARM1 (Homo sapiens) (UniProt Q6SZW1). Description: blocking NAD cleavage by SARM1 SAM-TIR – cell lysate, NAD-Glo luminescence (AID 1508614;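 active means compound whose remaining NAD level is above about 45 nM, limit read from the data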). Particulars: SAM-TIR HEK293T lysate NADase, at 1 µM, stronger effect = higher value.
Sequence of NAD(+) hydrolase SARM1 (Homo sapiens) (Q6SZW1 whole entry, looked up): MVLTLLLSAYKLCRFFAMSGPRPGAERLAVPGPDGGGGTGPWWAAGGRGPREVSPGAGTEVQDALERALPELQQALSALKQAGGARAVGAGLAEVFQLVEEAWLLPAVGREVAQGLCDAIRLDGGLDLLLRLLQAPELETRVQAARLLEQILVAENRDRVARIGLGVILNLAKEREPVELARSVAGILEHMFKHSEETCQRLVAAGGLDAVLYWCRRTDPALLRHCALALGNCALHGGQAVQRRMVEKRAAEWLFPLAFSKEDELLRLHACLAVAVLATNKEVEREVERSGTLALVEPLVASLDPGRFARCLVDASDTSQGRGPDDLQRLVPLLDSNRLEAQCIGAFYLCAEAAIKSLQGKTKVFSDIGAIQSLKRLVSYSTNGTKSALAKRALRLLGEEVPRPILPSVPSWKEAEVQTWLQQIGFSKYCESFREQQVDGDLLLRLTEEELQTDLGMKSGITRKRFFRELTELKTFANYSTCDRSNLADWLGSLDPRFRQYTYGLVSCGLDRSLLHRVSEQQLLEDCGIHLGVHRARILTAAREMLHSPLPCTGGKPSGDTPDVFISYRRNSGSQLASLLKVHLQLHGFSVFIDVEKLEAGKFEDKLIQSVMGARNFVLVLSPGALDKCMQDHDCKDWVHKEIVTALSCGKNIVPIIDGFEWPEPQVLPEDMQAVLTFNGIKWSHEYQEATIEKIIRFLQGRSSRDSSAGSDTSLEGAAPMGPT
A short description of assay [13]: galactose survival enhancers in mitochondrial complex I cybrids – cell-based, galactose medium, ATP luminescence, primary screen (AID 1645843;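 active means z-score of at least 1.8 in each of two replicates, scored against plate mean and spread of sample wells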;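 further: positive z means more ATP and so rescue of galactose-driven cybrid death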). To be noted: complex I mutant cybrid cells, 72 h, stronger effect = higher value.
The subject of assay [14] is Aerobactin synthetase IucA (Klebsiella pneumoniae). Description: inhibition of K. pneumoniae IucA enzyme – biochemical, Tocris library, absorbance (AID 1345561).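 Further: 100% = enzyme without compound and 0% = no enzyme.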 To be noted: purified IucA enzyme assay, absorbance (OD) read-out; stronger effect = lower value;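 tested at 8 µM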.
Assay [15] concerns the target Mitogen-activated protein kinase 7 (Homo sapiens) (UniProt Q13164). The assay can be described thus: Gal4-ERK5 driven luciferase induction – cell-based, HTS, primary screen (AID 1508626;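 active means luciferase signal above three times the same-plate solvent-only control wells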;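 further: luciferase driven by Gal4-ERK5 fusion binding five Gal4 sites before minimal TATA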). Particulars: HeLa Gal4-ERK5 transactivation, 18 h, at 5 µM, stronger effect = higher value.
Assay [16] can be described thus: compounds altering circadian rhythm period length – cell-based, LOPAC library, luminescence reporter (AID 2774).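 Further: values are relative to mean of DMSO wells on each plate.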 To be noted: circadian reporter cells, at 7 µM, actives lie on both sides.
The subject of assay [17] is Hepatitis C virus NS3 helicase. Description: blockers of NS3h binding to ssDNA – biochemical, fluorescence polarization, LOPAC1280 library, primary screen (AID 687035; in the data active means inhibition above about 37%). To be noted: Purified HCV NS3 helicase, Cy5-dT15 ssDNA binding fluorescence polarization; stronger effect = higher value; concentration not given here.
The nature of assay [18]: compounds altering Cy5-DNA-NS3h complex signal – biochemical, LOPAC1280, artefact control for HCV NS3 helicase inhibitor project (AID 687037). To be noted: Cy5-DNA-NS3h complex fluorescence interference counterscreen.
Assay [19] in a line: compounds altering HSF1 focus formation in cells – imaging, Selleck Cancer Library (AID 1347162; in the data active means plate-normalised HSF1 focus index below about 0.46). Particulars: human cells, HSF1 nuclear foci imaging, at 10 µM; SSMD: measured here: HSF1 foci SSMD mean; cell count: measured here: cell number; plate-normalised HSF1 focus index: stronger effect = lower value.
Assay [20] in a line: growth inhibition, single agents and combos, ICB984, cell-based, cisplatin or BGB combos, synergistic combos for chromothripsis tumors (AID 1671451).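 Further: cells exposed for 96 hours before readout; 0% = vehicle DMSO and 100% = killing by high DMSO.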 To be noted: ICB984 medulloblastoma cells, drug combinations, stronger effect = higher value.

Sequence of Mitogen-activated protein kinase 7 (Homo sapiens) (Q13164 whole entry, looked up, the tested form may be a part): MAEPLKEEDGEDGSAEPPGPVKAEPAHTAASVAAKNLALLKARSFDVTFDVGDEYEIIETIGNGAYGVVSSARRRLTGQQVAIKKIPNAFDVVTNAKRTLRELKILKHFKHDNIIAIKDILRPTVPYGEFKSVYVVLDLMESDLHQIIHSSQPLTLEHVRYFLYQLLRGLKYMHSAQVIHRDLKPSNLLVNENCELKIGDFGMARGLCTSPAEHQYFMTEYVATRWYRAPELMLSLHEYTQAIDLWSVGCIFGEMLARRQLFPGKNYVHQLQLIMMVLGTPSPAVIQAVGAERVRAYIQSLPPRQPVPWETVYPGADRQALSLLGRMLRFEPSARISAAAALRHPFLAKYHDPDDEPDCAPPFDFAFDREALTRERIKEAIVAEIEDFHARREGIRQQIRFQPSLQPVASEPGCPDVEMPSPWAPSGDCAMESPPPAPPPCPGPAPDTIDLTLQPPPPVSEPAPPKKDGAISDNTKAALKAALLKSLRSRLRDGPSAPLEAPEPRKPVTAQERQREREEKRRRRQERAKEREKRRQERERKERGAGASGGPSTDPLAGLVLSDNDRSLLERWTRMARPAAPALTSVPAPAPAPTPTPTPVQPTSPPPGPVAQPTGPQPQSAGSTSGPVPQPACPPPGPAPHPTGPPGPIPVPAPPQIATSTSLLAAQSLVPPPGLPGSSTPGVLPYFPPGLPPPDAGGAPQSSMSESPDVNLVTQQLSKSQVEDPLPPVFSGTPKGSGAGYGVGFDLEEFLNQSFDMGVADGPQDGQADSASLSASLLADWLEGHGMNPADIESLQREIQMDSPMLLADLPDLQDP

As for `CC(=O)NC[C@H]1CN(c2ccc(N3CCOCC3)c(F)c2)C(=O)O1`, the z-score was 0.877 (inactive) in assay [1]; 1.22 (inactive) and -0.185 (inactive) in assay [13]. In addition, the result in assay [2], in assay [3], in assay [4], in assay [5], in assay [6] and in [7] was inactive. The molecule was called inactive in [8], in assay [9], in [10] and in [11]. In addition, the remaining NAD in assay [12] was 10 nM (inactive).

The remaining activity is the signal under treatment as a percentage of the control signal. Turning to `Cc1c(C(=O)NN2CCCCC2)nn(-c2ccc(Cl)cc2Cl)c1-c1ccc(I)cc1`, the z-score in assay [1] was 0.177 (inactive); in [13] it was -1.88 (inactive) and -0.83 (inactive). Moreover, in assay [14], the remaining activity is 112% (inactive).

On to `COc1c(N2C[C@@H]3CCCN[C@@H]3C2)c(F)cc2c(=O)c(C(=O)O)cn(C3CC3)c12`, for which the z-score in assay [1] is -1.5 (inactive). Further, the call in assay [3], in assay [4], in [5], in [6], in [7] and in assay [9] was inactive. Further, in assay [10], the result was inactive. For the same molecule, in assay [12], the remaining NAD was 10 nM (inactive). The luciferase signal in assay [15] is 64 AU (inactive).

A word on the inhibition: it is the relative decrease from the control value, in per cent. As to `Cc1cnc(C(=O)NCCc2ccc(S(=O)(=O)NC(=O)NC3CCCCC3)cc2)cn1`, the period change in assay [16] is 0.035 h (inactive). In addition, the inhibition in [17] was -1% (inactive). The fluorescence ratio (interference) in [18] is 1 (inactive). Moreover, the outcome in [4], in assay [6], in assay [7], in assay [8], in [9] and in assay [10] was inactive. Further, in assay [11], the call was inactive. The remaining NAD in [12] is 10 nM (inactive). In addition, the z-score in assay [13] is 1.17 (inactive) and 0.66 (inactive) and 1.06 (inactive).

In general, AC50 refers to the midpoint of the concentration-response curve, whichever way the signal moves. In the case of `CN(C)CCOc1ccc(/C(=C(/CCCl)c2ccccc2)c2ccccc2)cc1`, the z-score is -0.537 (inactive) in assay [1] and -2.31 (inactive) in assay [13]. Besides, the molecule was called inactive in [3], in assay [4] and in assay [8]. In assay [7], the AC50 is 20.9 µM (active). The SSMD in assay [19] is -11.1. For the same molecule, in [19], the cell count came to 3260. The plate-normalised HSF1 focus index in [19] is 0.417 (inactive). Besides, in assay [12], the remaining NAD is 10 nM (inactive).

As to `O=c1[nH]c(=O)n(C2CCCO2)cc1F` (stereo unspecified), the z-score in assay [1] was -1.02 (inactive); in assay [13], 1.17 (inactive) and 0.3 (inactive). Also, the outcome in [2], in [3], in [4], in [5], in assay [6] and in [7] was inactive. Also, the outcome in [8], in [9], in [10] and in [11] was inactive. For the same molecule, the inhibition in assay [20] (BGB IC20 combo, at 0.005 µM) is -7.2% and -19%; in [20] (BGB IC40 combo, at 0.005 µM), -14.4% and -20.1%; in assay [20] (BGB IC40 combo, at 0.05 µM) it was 3.65% and -15.9%; in assay [20] (at 0.5 µM), -2.47% (inactive) and -35.6% (inactive); in assay [20] (cisplatin combo, at 0.05 µM) it was -0.171% and -21.9%; in assay [20] (cisplatin combo, at 0.5 µM), -9.38% and -50%. The inhibition is -27.4% and -5.1% in [20] (cisplatin combo, at 5 µM); 1.9% and -33.4% in assay [20] (measured here: 5 uM single agent, at 5 µM).

Consider `C/C(=C\C(=O)OCCCCCCCCC(=O)O)C[C@@H]1OC[C@H](C[C@@H]2O[C@H]2[C@@H](C)[C@H](C)O)[C@@H](O)[C@H]1O`, for which the remaining NAD in assay [12] was 10 nM (inactive). In addition, the luciferase signal in assay [15] was 48 AU (inactive). Moreover, in assay [13], the z-score is -1.42 (inactive).

Take `CCN(CC)CC#CCOC(=O)C(O)(c1ccccc1)C1CCCCC1` (stereo unspecified): the period change in assay [16] was -0.025 h (inactive). The inhibition in [17] is -3% (inactive). Also, in assay [18], the fluorescence ratio (interference) was 0.9 (inactive). Further, the call in [3], in [4], in assay [5], in assay [8] and in assay [11] was inactive. In assay [12], the remaining NAD is 10 nM (inactive). Also, in [15], the luciferase signal was 68 AU (inactive). Further, the z-score in [13] is -1.22 (inactive) and -1.39 (inactive).

For the molecule `CN1[C@@H]2CCC[C@H]1CC(NC(=O)c1nn(C)c3ccccc13)C2` (stereo partly specified), the results for the z-score in [1] and in assay [13] were 1.21 (inactive) and 0.01 (inactive), respectively. The molecule was classed as inactive in assay [2], in [3], in [4], in [6], in [7] and in [8]. Besides, the outcome in [9] and in assay [10] was inactive. Further, in [12], the remaining NAD is 10 nM (inactive).

For `CC(C)C[C@H](NC(=O)[C@@H](O)[C@H](N)Cc1ccccc1)C(=O)O`, in assay [16], the period change is 0.15 h (inactive). Further, the inhibition in assay [17] was -4% (inactive). For the same molecule, the fluorescence ratio (interference) in assay [18] is 1 (inactive). For the same molecule, the z-score in assay [1] was 0.0206 (inactive); in assay [13], 0.375 (inactive) and 0.725 (inactive). In assay [14], the remaining activity is 117% (inactive). Also, the outcome in [2], in assay [4], in assay [6], in assay [9], in assay [10] and in [11] was inactive. In addition, the AC50 in assay [5] is 18.7 µM (active); in assay [8], 20.9 µM (active). Further, the SSMD in assay [19] stood at 2.45. In addition, in assay [19], the cell count worked out at 7080. Besides, the plate-normalised HSF1 focus index in assay [19] is 1.13 (inactive).

As for `CSc1nc2cc(Oc3cccc(Cl)c3Cl)c(Cl)cc2[nH]1`, the z-score in assay [1] is 0.432 (inactive); in [13], -1.88 (inactive).

For the molecule `CCOC(=O)c1ccc(OC(=O)CCCCCN=C(N)N)cc1`, the z-score in [1] is -0.315 (inactive); in [13], 0.415 (inactive) and -0.085 (inactive). For the same molecule, the remaining activity in [14] was 124% (inactive). The molecule was called inactive in [2], in assay [3], in assay [4], in assay [5], in assay [6] and in assay [8]. Also, the molecule was called inactive in assay [9] and in assay [10].

For the molecule `CCCCN1CCCC1CNC(=O)c1cc(C#N)c2ccccc2c1OC` (stereo unspecified), the z-score in assay [1] is 1.01 (inactive); in [13], -0.605 (inactive) and -0.3 (inactive). Besides, the remaining activity in assay [14] is 113% (inactive).

As to `NCC(O)c1ccc(O)c(O)c1` (stereo unspecified), the period change in [16] was 0.075 h (inactive). The inhibition in [17] was -3% (inactive). The fluorescence ratio (interference) in assay [18] is 0.9 (inactive). For the same molecule, the result in [11] was inactive. For the same molecule, the z-score in assay [13] is -1.48 (inactive) and -0.825 (inactive).

Consider `CNCC[C@H](Oc1cccc2ccccc12)c1cccs1`, for which, in [1], the z-score was 0.369 (inactive) and 0.383 (inactive). The AC50 in assay [3] is 1.32 µM (active). The molecule was called inactive in assay [8]. Moreover, the remaining NAD in [12] was 10 nM (inactive). The luciferase signal in assay [15] is 36 AU (inactive).
